Source: PubChem BioAssay AID488969 (Vanderbilt High Throughput Screening Facility, 2010)
In all, about 110,000 compounds were measured (“z-score”: median about -0.1, highest 2% from about 2 on). This excerpt belongs to a sample that is enriched for the highest values. Activity calls are given as the source filed them.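 Rule for the calls: active = z-score in the third read window above 3 or below -3; inactive = the rest.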

The compounds below were run against Metabotropic glutamate receptor 8 (Rattus norvegicus) (UniProt P70579) (assay: rat mGluR8 modulators via GIRK flux, primary screen, cell-based, thallium flux, HTS (AID 488969)). Settings: HEK293 rat mGluR8, GIRK (G protein-gated inwardly rectifying potassium channel) thallium flux, FluoZin2; at 10 µM; stronger effect = higher value; submaximal glutamate (EC20) added with thallium.
Chain of Metabotropic glutamate receptor 8 (Rattus norvegicus) (P70579 whole entry, looked up): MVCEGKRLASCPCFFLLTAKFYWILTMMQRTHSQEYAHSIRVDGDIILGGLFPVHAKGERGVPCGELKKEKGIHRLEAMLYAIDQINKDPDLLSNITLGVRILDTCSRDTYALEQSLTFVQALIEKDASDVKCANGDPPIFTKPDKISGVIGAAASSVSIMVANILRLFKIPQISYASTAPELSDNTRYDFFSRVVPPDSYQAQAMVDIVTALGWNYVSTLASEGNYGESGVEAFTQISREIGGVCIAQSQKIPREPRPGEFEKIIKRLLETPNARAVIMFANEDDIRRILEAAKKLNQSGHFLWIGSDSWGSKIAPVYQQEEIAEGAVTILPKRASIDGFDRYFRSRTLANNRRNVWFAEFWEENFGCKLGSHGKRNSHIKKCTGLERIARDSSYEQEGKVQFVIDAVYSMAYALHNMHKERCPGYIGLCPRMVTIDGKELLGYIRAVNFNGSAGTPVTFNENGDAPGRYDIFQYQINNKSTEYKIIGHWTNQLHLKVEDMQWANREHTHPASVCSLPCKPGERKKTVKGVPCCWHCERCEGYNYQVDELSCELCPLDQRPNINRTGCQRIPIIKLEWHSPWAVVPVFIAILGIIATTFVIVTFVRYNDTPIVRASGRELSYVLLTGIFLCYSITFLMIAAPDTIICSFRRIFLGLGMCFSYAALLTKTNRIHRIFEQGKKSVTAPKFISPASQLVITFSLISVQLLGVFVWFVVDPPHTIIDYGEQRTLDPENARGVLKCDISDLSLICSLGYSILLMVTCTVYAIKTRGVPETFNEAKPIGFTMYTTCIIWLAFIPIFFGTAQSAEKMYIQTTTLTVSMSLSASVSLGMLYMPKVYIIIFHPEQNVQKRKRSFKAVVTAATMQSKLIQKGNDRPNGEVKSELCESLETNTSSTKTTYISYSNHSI

First: CCN(CC)c1nc2nonc2nc1N(CC)CC
Second: Cc1cc(C)n(-c2nc3nonc3nc2-n2nc(C)cc2C)n1
The z-score of the first is higher: 2.53 for the first, 0.084 for the second.

Compared with `Cc1ccc(Nc2nc3nonc3nc2N(C)C)cc1`, `Cc1ccc(Oc2c(C=O)c3ccccc3n2C)cc1` is lower in z-score: -0.0276 for the first, -0.989 for the second.

Going from `Cc1n[nH]c(C)c1S(=O)(=O)N(CC(=O)Nc1ccc2c(c1)OCCO2)c1ccc(C(C)C)cc1` to `COc1ccc(C/C(C)=N/NC(=S)Nc2ccc(C(C)C)cc2)cc1`, the z-score rises from -0.193 to 0.256.

Going from `O=C(NCCCc1ccccc1)Nc1ccccc1` to `O=C(NCCCc1ccccc1)Nc1cccc(Cl)c1`, the z-score rises from 0.456 to 2.01.

First: O=C(NCCc1ccc(Cl)cc1)Nc1cccc(Cl)c1
Second: O=C(Nc1cccc(O)c1)c1cc(-c2ccco2)on1
The z-score of the first is higher: 0.529 for the first, -0.103 for the second.

Going from `Cc1nc(N2CCN(C)CC2)c2c(C)c(C(=O)Nc3ccc(C)c(F)c3)sc2n1` to `CN(C)c1cccc(C(=O)Nc2ccc(N3CCOCC3)cc2)c1`, the z-score rises from -0.555 to -0.0628.

Compared with `CCCc1cc(=O)[nH]c(SCC(=O)NC(=O)OCC)n1`, `COc1ccc(CSc2nc(C)cc(=O)[nH]2)cc1Br` is lower in z-score: -0.0127 for the first, -1.02 for the second.

Going from `Cc1cc(C)n(S(=O)(=O)c2ccc(C(C)(C)C)cc2)n1` to `CC(=O)Nc1ccc(S(=O)(=O)Nc2nnc(C(C)(C)C)s2)cc1`, the z-score rises from -1.41 to 0.307.

Compared with `CCc1nc(SCC(=O)Nc2c(C)nn(C)c2C)c2cnn(-c3ccccc3)c2n1`, `CCN1CCN(c2ncnc3c2cnn3-c2ccccc2)CC1` is higher in z-score: -0.873 for the first, 0.0325 for the second.

Compared with `O=C(NC1(C(F)(F)F)NC(=O)N(C2CCCC2)C1=O)C1CC1` (configuration not stated), `CC(=O)NC1(C(F)(F)F)NC(=O)N(C2CCCCC2)C1=O` (configuration not stated) is lower in z-score: -0.129 for the first, -0.137 for the second.

First: CCOC(=O)NC1(C(F)(F)F)NC(=O)N(C2CCCCC2)C1=O (configuration not stated)
Second: CC1(C)NC(=O)N(CC(O)CN2CCCCC2)C1=O (configuration not stated)
The z-score of the first is higher: 2.9 for the first, 0.323 for the second.

Compared with `COc1ccc(-c2nnc(SCc3nnc(-c4ccc(Cl)cc4)o3)n2-c2ccccc2)cc1`, `Clc1ccc(Oc2cnc3ccccc3n2)cc1` is higher in z-score: -1.79 for the first, -0.22 for the second.

Compared with `COc1cc(NS(=O)(=O)c2ccc(Br)s2)cc(OC)c1`, `COc1ccc(NS(=O)(=O)c2ccc(Br)s2)cc1OC` is higher in z-score: 0.398 for the first, 2.11 for the second.

Compared with `COc1ccc(C)cc1NS(=O)(=O)c1ccc(Br)s1`, `COc1ccc(C/C(C)=N/NC(=S)Nc2ccc(C)c(C)c2)cc1` is higher in z-score: 0.369 for the first, 1.65 for the second.

First: CCC(=O)Oc1ccc(C(=O)Nc2cccc(C(=O)c3ccccc3)c2)cc1
Second: COc1ccc(NC(=S)NNC(=O)c2ccccc2OC(F)F)cc1
The z-score of the first is lower: 0.022 for the first, 0.204 for the second.

Going from `CN(C)c1cccc(NC2=CC(=[N+]3CCOCC3)CC(C)(C)C2)c1` to `CN(C)c1cccc(N=C2C=C(N3CCOCC3)CC(C)(C)C2)c1`, the z-score rises from 0.942 to 2.3.

First: Cc1ccc(Cl)c2c1NC(=O)C2(O)CC(=O)c1ccc(F)cc1 (configuration not stated)
Second: CN(C)C=NC(=O)c1ccc([N+](=O)[O-])c(CS(=O)(=O)c2ccc(Cl)cc2)c1
The z-score of the first is lower: -0.203 for the first, -0.0395 for the second.

First: COc1ccc(NC(=O)OCCn2c([N+](=O)[O-])cnc2C)cc1
Second: CCOc1ccc(NC(=S)N/N=C(\C)Cc2ccc(OC)cc2)cc1
The z-score of the first is lower: -0.144 for the first, 1.35 for the second.

First: CCOC(=O)C(NCCCO)c1ccccc1 (configuration not stated)
Second: CCc1ccccc1N(CC(=O)O)S(C)(=O)=O
The z-score of the first is lower: -0.247 for the first, 0.424 for the second.

Compared with `COc1ccc(OC)c(-c2c[n+](=O)c3c(n2[O-])CCCC3)c1`, `CCN1CCN(Cc2c(O)ccc3c(=O)c(-c4ccc(OC)c(OC)c4)c(C)oc23)CC1` is lower in z-score: 0.0184 for the first, -0.348 for the second.

First: O=S(=O)(c1ccc(F)cc1)N1CCN(c2ncnc3c2cnn3-c2ccccc2)CC1
Second: c1ccc(-n2ncc3c(N4CCCCC4)ncnc32)cc1
The z-score of the first is higher: 2.11 for the first, -0.259 for the second.

First: CCCCOc1ccc(/C=N/NC(=S)Nc2cc(C)ccc2C)cc1
Second: Cc1ccc(CNC(=S)Nc2ccc(OC(F)F)cc2C)cc1
The z-score of the first is higher: 1.19 for the first, -0.531 for the second.

First: COc1ccccc1NC(=S)NNC(=S)Nc1ccc(OC(F)F)cc1
Second: O=C(Nc1ccc(O)c(-c2nc3ccccc3o2)c1)C1(c2ccc(Br)cc2)CCCC1
The z-score of the first is lower: -0.345 for the first, -0.297 for the second.

Going from `CCN(CCCNC(=O)CCNC(=O)Cn1ccc2ccccc2c1=O)c1ccccc1` to `CC1(C)CC(=O)N(CC(=O)NC2CCCC2)c2ccccc2S1(=O)=O`, the z-score rises from -0.46 to -0.29.

`CCC(CC)C(=O)Nc1cc(OC)c(OC)cc1C(=O)O` gave a z-score of -0.741.

With `CC/C(=N\NC(=S)Nc1cc(C)ccc1C)c1ccc(OC(F)F)cc1` the z-score was 3.47 (active).
In the case of `CC/C(=N\NC(=S)Nc1ccc(OC)cc1)c1ccc(OC(F)F)cc1`, the z-score is reported as 7.5 (active).
`COc1ccc(C/C(C)=N/NC(=S)Nc2ccccc2)cc1` was tested, and the z-score was 5.19 (active).
